The values below come from PubChem BioAssay (EPA / NIEHS).

Assay [1] deals with CCAAT/enhancer-binding protein beta (Homo sapiens) (UniProt P17676). Nature of the assay: ATG_C_EBP_CIS: Attagene CIS-FACTORIAL HepG2 Assay for human CCAAT/Enhancer Binding Protein (C/EBP) beta (AID 2282927). As to conditions: HepG2 Attagene cis-factorial transcription factor reporter; actives raise or lower the signal. In a few lines:
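HepG2 transiently transfected with multiplexed reporter units under cis-regulatory promoters reporting endogenous C/EBPb activity. After 24 h exposure, reporter mRNA assayed by RT-PCR, fluorescent labelling, HpaI digestion and capillary electrophoresis; bidirectional fitting versus DMSO.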

Assay [2] in a line: ATG_DR4_LXR_CIS: Attagene CIS-FACTORIAL HepG2 Assay for human Liver X Receptor (LXR), DR4 submotif (AID 2282929). As to conditions: HepG2 Attagene DR4 cis-reporter, mRNA transcription; actives raise or lower the signal. In a few lines:
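Total RNA from 24 h-treated, MRTU-transfected HepG2 cells underwent reverse transcription, PCR, fluorescent primer extension and restriction digestion before capillary electrophoresis. Both increases and decreases in reporter signal were fitted against DMSO.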

Assay [3] can be described thus: ATG_AP_2_CIS: Attagene CIS-FACTORIAL HepG2 Assay for human Activator Protein 2 (AP-2) (AID 2282932). As to conditions: HepG2 AP-2 cis-reporter, Attagene transcription factor profiling; actives raise or lower the signal. In a few lines: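 Liver-derived HepG2 line, cis-reporter system measuring endogenous factors; 24 h dosing; reporter mRNA detected by fluorescent RT-PCR and capillary electrophoresis.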

Assay [4] concerns the target Transcription factor E2F1 (Homo sapiens) (UniProt Q01094). Description: ATG_E2F_CIS: Attagene CIS-FACTORIAL HepG2 Assay for human E2F Transcription Factor 1 (AID 2282935). The conditions noted are these: HepG2 Attagene cis-reporter, E2F reporter RNA transcripts; actives raise or lower the signal. In short, it runs like this: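 Liver-derived HepG2 cells expressing transfected promoter-driven reporter units received test chemical for 24 hours. Signal gains or losses were fitted bidirectionally against DMSO.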

Assay [5] can be described thus: ATG_E_Box_CIS: Attagene CIS-FACTORIAL HepG2 Assay for human Enhancer Box (E-box) (AID 2282936). As to conditions: HepG2 E-box cis-reporter transcription, actives raise or lower the signal. In a few lines:
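In this cell-based setup, HepG2 cells bearing transfected promoter-driven reporter units were exposed to chemicals for 24 h; reporter transcripts were amplified, 6-FAM-labelled, cut with HpaI and sized by capillary electrophoresis.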

Assay [6] is described as follows: ATG_M_19_CIS: Attagene CIS-FACTORIAL HepG2 Assay for M19 Transcription Factor (Internal Marker) (AID 2282939). The conditions noted are these: HepG2 Attagene CIS-FACTORIAL M19 internal marker reporter; actives raise or lower the signal. In short, it runs like this: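 Chemical-treated HepG2 (24 h) with MRTU constructs; reporter transcripts detected by fluorescent RT-PCR fragment analysis on capillary electrophoresis. Internal background marker, DMSO as baseline.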

Assay [7] is described as follows: ATG_GLI_CIS: Attagene CIS-FACTORIAL HepG2 Assay for human Zinc Finger Protein GLI1 (AID 2282945). The conditions noted are these: HepG2, Attagene cis-factorial reporter mRNA, GLI element; actives raise or lower the signal. In a few lines:
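Transiently transfected HepG2 cells report endogenous transcription factor activity via cis-element-driven reporter units. After 24 h compound exposure, reporter mRNA was measured by RT-PCR with capillary electrophoresis; bidirectional fitting against DMSO baseline.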

The nature of assay [8]: ATG_ISRE_CIS: Attagene CIS-FACTORIAL HepG2 Assay for human Interferon Regulatory Factor 1 (IRF1) binding to an Interferon-Stimulated Response Element (ISRE) (AID 2282948). The conditions noted are these: HepG2 ISRE cis-reporter (Attagene), mRNA transcription readout; actives raise or lower the signal. In short, it runs like this: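 Endogenous transcription factor activity read as reporter transcript abundance via RT-PCR and capillary electrophoresis. HepG2 cells transiently transfected, 24 h chemical exposure. Gain or loss fitted against DMSO baseline.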

Assay [9] can be described thus: ATG_M_32_CIS: Attagene CIS-FACTORIAL HepG2 Assay for M32 Transcription Factor (Internal Marker) (AID 2282949).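 Also: background control marker of the multiplexed CIS panel rather than a real target.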 The conditions noted are these: HepG2 Attagene cis-factorial M32 reporter, mRNA; actives raise or lower the signal. In a few lines:
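HepG2 transfectants (cis-regulated reporter transcription units) dosed 24 h. Reporter mRNA by RT-PCR plus CE, analysed as gain or loss relative to DMSO.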

Assay [10] can be described thus: ATG_PXRE_CIS: Attagene CIS-FACTORIAL HepG2 Assay for human Pregnane X Receptor Element (PXRE) (AID 2282957). The conditions noted are these: HepG2 Attagene CIS-FACTORIAL PXRE reporter, mRNA; actives raise or lower the signal. In short, it runs like this: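 Bidirectional activity, baselined to DMSO, derived from reporter mRNA fluorescence (RT-PCR plus capillary electrophoresis) in HepG2 cells bearing cis-promoter reporter units, 24 h exposure.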

Assay [11] is described as follows: ATG_Sox_CIS: Attagene CIS-FACTORIAL HepG2 Assay for human SRY-box transcription factor (SOX) (AID 2282960). The conditions noted are these: HepG2 Attagene cis-factorial SOX reporter, mRNA; actives raise or lower the signal. In short, it runs like this: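 HepG2, cis reporter units, 24 h exposure. Reporter mRNA: RT-PCR → FAM labelling → HpaI → CE fluorescence. Bidirectional fit vs DMSO.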

For assay [12], the target named is Transcription factor Sp1 (Homo sapiens) (UniProt P08047). Description: ATG_Sp1_CIS: Attagene CIS-FACTORIAL HepG2 Assay for human Specificity Protein 1 (Sp1) (AID 2282961). As to conditions: HepG2 Sp1 cis-reporter transcription, actives raise or lower the signal. In a few lines: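 Liver-derived HepG2 cells, cis-element reporter library, 24 h treatment; RNA isolated, cDNA amplified with reporter-specific primers, FAM-labeled fragments sized on capillary analyzer. DMSO baseline, bidirectional curve fit.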

The target of assay [13] is Signal transducer and activator of transcription 3 (Homo sapiens) (UniProt P40763). Description: ATG_STAT3_CIS: Attagene CIS-FACTORIAL HepG2 Assay for human Signal Transducer and Activator of Transcription 3 (STAT3) (AID 2282963). As to conditions: HepG2, Attagene cis-factorial STAT3 reporter transcription; actives raise or lower the signal. In short, it runs like this:
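Fluorescence intensity of 6-FAM-labelled reporter fragments, separated by capillary electrophoresis after RT-PCR, gave the signal. Cells were HepG2 transfected with cis-element reporter units and treated 24 h; fitting was bidirectional relative to DMSO.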

Assay [14] is described as follows: ATG_TA_CIS: Attagene CIS-FACTORIAL HepG2 Assay for human TA Basal Promoter (AID 2282964). As to conditions: HepG2 Attagene CIS-factorial TA basal promoter reporter; actives raise or lower the signal. In a few lines: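 Background internal-marker endpoint from a 52-component HepG2 cis-reporter panel. Cells treated 24 h; reporter transcripts quantified via RT-PCR and CE fluorescence against DMSO baseline.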

Assay [15] in a line: ATG_TCF_b_cat_CIS: Attagene CIS-FACTORIAL HepG2 Assay for human T-Cell-Factor with beta-catenin (TCF/b-cat) (AID 2282965). The conditions noted are these: HepG2 TCF/beta-catenin cis-reporter transcription, actives raise or lower the signal. In short, it runs like this: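 HepG2 cells transiently transfected with cis-promoter-driven multiplexed reporter units; reporter mRNA measured 24 h after dosing by RT-PCR, FAM labelling, HpaI digestion and capillary electrophoresis. Bidirectional fitting relative to DMSO baseline.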

The nature of assay [16]: ATG_TAL_CIS: Attagene CIS-FACTORIAL HepG2 Assay for human TAL Basal Promoter (AID 2282966).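 Also: background control endpoint measuring basal TAL promoter reporter mRNA not a specific factor.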 The conditions noted are these: HepG2 Attagene cis-factorial TAL promoter reporter; actives raise or lower the signal. In a few lines: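 Human hepatoma HepG2 cells, transfected with promoter-regulated reporter units, were treated 24 h. Reporter transcript levels, measured through RT-PCR and capillary electrophoresis, were fitted for gain or loss relative to DMSO.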

Assay [17] has as its target X-box-binding protein 1 (Homo sapiens) (UniProt P17861). Description: ATG_Xbp1_CIS: Attagene CIS-FACTORIAL HepG2 Assay for human X-box Binding Protein 1 (XBP1) (AID 2282972). The conditions noted are these: HepG2 XBP1 cis-element reporter, Attagene multiplex; actives raise or lower the signal. In short, it runs like this: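 Reporter transcripts were quantified by RT-PCR with fluorescent primer extension and capillary electrophoresis after 24 h chemical exposure. Cells: transiently transfected HepG2 carrying cis-regulated reporter constructs; data fitted bidirectionally relative to DMSO.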

Assay [18] concerns the target Transcriptional activator Myb (Homo sapiens) (UniProt P10242). Nature of the assay: ATG_Myb_CIS: Attagene CIS-FACTORIAL HepG2 Assay for human Myeloblastosis (Myb) Proto-Oncogene Transcription Factor (AID 2282986). The conditions noted are these: HepG2 Attagene CIS-FACTORIAL Myb reporter transcription; actives raise or lower the signal. In a few lines:
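After 24 h of compound dosing, total RNA from transfected HepG2 cells is reverse-transcribed and the reporter sequences amplified, labeled and separated by capillary electrophoresis. Values come from bidirectional fitting against DMSO.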

Assay [19] addresses Myc proto-oncogene protein (Homo sapiens) (UniProt P01106). Description: ATG_Myc_CIS: Attagene CIS-FACTORIAL HepG2 Assay for human Myelocytomatosis (Myc) Proto-Oncogene Transcription Factor (AID 2282990). The conditions noted are these: HepG2, Attagene cis-reporter transcription factor activity; actives raise or lower the signal. In a few lines: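 Transiently transfected HepG2 cells bearing cis-promoter reporter units for endogenous transcription factors; 24 h exposure. Reporter mRNA measured by RT-PCR, 6-FAM primer extension, HpaI cut and capillary electrophoresis; bidirectional fit relative to DMSO.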

The nature of assay [20]: ATG_Oct_MLP_CIS: Attagene CIS-FACTORIAL HepG2 Assay for human Octamer-Binding Transcription Factor (Oct) (AID 2282993). As to conditions: HepG2 Attagene cis-factorial Oct reporter, mRNA; actives raise or lower the signal. In a few lines: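 Using HepG2 cells bearing transfected cis-reporter constructs, mRNA induction was read after 24 h by fluorescent RT-PCR and capillary electrophoresis, with DMSO defining baseline for gain- or loss-of-signal fits.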

Activity calls are given as the source filed them. The calls were made as follows: active = hit-call score of the fitted dose curve at least 0.9, where 1 is the maximum; inactive = score below 0.9.

Chain of X-box-binding protein 1 (Homo sapiens) (P17861 whole entry, looked up): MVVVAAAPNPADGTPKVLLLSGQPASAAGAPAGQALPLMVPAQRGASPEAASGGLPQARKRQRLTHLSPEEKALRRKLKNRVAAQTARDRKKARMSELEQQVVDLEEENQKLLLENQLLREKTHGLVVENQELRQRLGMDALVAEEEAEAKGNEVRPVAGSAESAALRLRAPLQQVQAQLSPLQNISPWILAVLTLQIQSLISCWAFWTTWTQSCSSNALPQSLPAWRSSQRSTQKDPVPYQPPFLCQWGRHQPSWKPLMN
Chain of Transcription factor E2F1 (Homo sapiens) (Q01094 whole entry, looked up): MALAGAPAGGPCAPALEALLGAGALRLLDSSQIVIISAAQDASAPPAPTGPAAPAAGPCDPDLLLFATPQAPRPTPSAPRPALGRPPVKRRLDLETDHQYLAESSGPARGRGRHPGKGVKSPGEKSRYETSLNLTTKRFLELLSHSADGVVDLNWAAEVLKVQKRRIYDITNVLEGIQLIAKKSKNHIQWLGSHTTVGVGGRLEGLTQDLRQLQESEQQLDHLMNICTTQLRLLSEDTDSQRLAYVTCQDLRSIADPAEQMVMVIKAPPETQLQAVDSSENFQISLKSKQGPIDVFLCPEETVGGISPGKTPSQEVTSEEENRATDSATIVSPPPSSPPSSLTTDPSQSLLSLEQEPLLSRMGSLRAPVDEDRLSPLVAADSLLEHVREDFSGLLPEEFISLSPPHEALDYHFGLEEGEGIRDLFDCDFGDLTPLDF
Chain of Transcriptional activator Myb (Homo sapiens) (P10242 whole entry, looked up): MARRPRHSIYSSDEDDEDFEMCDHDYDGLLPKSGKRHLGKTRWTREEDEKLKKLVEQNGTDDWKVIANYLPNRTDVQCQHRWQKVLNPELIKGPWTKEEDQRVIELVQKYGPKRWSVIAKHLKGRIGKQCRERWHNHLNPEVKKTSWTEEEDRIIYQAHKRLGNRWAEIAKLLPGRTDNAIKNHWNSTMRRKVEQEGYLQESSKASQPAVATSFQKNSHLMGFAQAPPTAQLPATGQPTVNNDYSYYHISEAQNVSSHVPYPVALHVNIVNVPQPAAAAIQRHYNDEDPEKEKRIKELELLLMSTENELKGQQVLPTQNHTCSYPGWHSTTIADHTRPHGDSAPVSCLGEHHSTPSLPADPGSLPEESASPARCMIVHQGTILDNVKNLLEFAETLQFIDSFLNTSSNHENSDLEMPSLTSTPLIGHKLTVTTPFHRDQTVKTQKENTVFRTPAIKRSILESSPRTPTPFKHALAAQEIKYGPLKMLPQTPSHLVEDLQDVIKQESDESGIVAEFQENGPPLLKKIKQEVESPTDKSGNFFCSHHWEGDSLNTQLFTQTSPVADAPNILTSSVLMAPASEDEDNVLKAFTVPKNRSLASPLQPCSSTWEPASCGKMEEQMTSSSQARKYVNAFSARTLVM
Chain of Signal transducer and activator of transcription 3 (Homo sapiens) (P40763 whole entry, looked up, the tested form may be a part): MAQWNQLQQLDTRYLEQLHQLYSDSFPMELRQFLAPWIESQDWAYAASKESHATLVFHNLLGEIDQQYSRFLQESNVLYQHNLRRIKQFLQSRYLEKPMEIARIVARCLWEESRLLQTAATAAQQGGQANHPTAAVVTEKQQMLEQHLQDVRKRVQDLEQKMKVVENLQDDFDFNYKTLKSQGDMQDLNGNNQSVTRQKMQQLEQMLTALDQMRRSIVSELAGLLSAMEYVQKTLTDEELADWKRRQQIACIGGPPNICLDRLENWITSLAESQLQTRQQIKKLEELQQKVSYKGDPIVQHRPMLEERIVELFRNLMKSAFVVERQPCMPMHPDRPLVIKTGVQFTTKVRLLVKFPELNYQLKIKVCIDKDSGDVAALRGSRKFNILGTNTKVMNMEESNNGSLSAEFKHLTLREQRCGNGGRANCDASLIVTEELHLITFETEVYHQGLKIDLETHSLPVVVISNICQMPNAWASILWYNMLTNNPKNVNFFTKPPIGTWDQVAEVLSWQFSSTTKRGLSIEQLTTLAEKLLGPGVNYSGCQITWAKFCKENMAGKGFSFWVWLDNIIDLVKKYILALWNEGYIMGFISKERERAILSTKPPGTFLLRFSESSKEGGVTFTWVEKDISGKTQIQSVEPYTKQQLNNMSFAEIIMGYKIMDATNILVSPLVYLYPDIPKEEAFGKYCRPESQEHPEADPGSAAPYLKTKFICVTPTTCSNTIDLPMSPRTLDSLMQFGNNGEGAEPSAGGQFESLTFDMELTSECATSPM
Chain of CCAAT/enhancer-binding protein beta (Homo sapiens) (P17676 whole entry, looked up): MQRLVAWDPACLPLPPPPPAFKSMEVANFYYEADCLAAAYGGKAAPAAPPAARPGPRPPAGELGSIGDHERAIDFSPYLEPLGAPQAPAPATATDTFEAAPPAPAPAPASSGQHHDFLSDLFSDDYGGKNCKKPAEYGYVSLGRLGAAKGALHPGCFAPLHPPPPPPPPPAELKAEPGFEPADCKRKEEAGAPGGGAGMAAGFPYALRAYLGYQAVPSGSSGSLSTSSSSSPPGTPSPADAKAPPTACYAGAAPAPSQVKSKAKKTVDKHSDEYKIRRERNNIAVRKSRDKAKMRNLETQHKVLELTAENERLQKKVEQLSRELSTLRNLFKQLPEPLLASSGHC
Chain of Myc proto-oncogene protein (Homo sapiens) (P01106 whole entry, looked up): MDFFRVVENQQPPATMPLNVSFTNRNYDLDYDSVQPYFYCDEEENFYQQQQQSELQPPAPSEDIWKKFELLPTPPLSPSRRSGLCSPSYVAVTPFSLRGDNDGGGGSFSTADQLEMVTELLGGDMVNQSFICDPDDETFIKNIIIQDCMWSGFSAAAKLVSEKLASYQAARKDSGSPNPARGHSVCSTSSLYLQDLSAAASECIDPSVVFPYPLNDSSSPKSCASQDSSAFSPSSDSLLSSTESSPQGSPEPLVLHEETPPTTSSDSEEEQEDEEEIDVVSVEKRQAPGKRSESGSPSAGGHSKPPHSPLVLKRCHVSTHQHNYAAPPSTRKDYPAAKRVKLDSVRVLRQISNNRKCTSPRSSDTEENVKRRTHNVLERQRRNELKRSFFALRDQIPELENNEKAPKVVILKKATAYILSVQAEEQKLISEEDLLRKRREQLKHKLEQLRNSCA
Chain of Transcription factor Sp1 (Homo sapiens) (P08047 whole entry, looked up, the tested form may be a part): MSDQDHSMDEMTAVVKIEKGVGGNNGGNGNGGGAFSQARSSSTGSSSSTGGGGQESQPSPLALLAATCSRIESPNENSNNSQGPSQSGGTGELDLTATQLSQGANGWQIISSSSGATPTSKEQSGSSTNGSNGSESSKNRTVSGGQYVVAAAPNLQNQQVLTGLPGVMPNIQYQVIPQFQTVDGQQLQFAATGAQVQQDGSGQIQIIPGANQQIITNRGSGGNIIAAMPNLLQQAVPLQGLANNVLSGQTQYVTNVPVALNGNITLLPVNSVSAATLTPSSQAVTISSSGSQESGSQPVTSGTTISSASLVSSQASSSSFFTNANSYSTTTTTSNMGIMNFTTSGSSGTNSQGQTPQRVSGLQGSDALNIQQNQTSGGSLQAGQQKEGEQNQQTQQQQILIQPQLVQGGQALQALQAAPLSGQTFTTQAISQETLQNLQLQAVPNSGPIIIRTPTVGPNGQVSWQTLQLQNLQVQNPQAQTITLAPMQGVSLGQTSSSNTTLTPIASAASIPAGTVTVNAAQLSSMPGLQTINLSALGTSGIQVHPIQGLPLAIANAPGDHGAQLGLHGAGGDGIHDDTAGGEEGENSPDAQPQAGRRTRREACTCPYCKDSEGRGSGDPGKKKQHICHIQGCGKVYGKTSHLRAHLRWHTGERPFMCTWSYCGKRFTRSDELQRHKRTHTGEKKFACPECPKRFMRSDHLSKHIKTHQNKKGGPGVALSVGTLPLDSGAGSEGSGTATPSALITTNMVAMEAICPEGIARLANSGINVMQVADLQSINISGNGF

Turning to `O=C(O)CCl`, the result in [1], in [2], in assay [3], in assay [4], in [5] and in assay [6] was inactive. Also, the outcome in [7], in [8], in assay [9], in assay [10], in [11] and in assay [12] was inactive. In addition, the outcome in [13], in assay [14], in [15], in assay [16], in assay [17] and in assay [18] was inactive. Moreover, the molecule was called inactive in assay [19] and in [20].

As for `CC1CCC(=O)O1` (stereo not given), the result in assay [1], in assay [2], in assay [3], in assay [4], in assay [5] and in assay [6] was inactive. The call in assay [7], in [8], in assay [9], in assay [10], in assay [11] and in [12] was inactive. In addition, the molecule was classed as inactive in assay [13], in assay [14], in assay [15], in assay [16], in assay [17] and in assay [18]. Besides, the call in assay [19] and in assay [20] was inactive.

Take `Cl/C=C\CCl`: the outcome in assay [1], in assay [2], in assay [3], in assay [4], in assay [5] and in assay [6] was inactive. Besides, the molecule was classed as inactive in assay [7], in assay [8], in [9], in assay [10], in [11] and in [12]. Besides, the molecule was called inactive in [13], in assay [14], in assay [15], in [16], in [17] and in assay [18]. The molecule was called inactive in assay [19] and in assay [20].

Broadly, the AC50 is the concentration giving half of the maximal activity seen. `CCC(Br)(CC)C(=O)NC(N)=O`: the result in [1], in [2], in assay [3], in assay [4], in [5] and in [6] was inactive. Further, the outcome in [7], in [8], in assay [9], in assay [11], in assay [12] and in assay [13] was inactive. Further, the call in assay [14], in [15], in assay [16], in assay [17], in assay [18] and in assay [19] was inactive. For the same molecule, the molecule was classed as inactive in [20]. Also, the AC50 in assay [10] was 48.5 µM (active).
